Test results from PubChem BioAssay (Tox21).
Records with an inconclusive call do not appear. Unmarked numbers belong to inactive results. Active and inactive are the calls of the source. The call rests on the fitted dose curve; in most records, active means well fitted inhibition curve with a large enough effect in the repeat runs; inconclusive means weak or mixed curves; inactive means no such curve, though single readings can be large or run the other way.

biological target: Cytochrome P450 2D6 (Homo sapiens) (UniProt P10635); experiment: Cytochrome P450 Family 2 Subfamily D Member 6 (CYP2D6) small molecule antagonists: luciferase reporter qHTS assay (AID 1671196); conditions: P450-Glo CYP2D6 enzyme assay, luciferin luminescence, 1 h; series mostly up to 115 µM; activity change, negative = inhibition: at the top concentration; further: nearly all actives have a fitted effect of over 50% in size
Source text: U.S. Tox21 Program National Center for Advancing Translational Sciences [NCATS] U.S. Environmental Protection Agency [EPA] National Institutes of Environmental Health Sciences [NIEHS] National Toxicology Program [NTP] U.S. Food and Drug Administration [FDA] Tox21 Assay Overview: Cytochrome P450 (CYP) enzymes are membrane-bound hemeproteins that play a key role in metabolism of drugs and xenobiotics. Evaluation of the effect of chemicals on CYP isozymes is useful to minimize the adverse drug reactions and toxicities in drug development process. Tox21 chemicals were tested for their effect on CYP enzyme activities by using P450-Glo (TM) screening systems (Promega Corporation, Madison, WI). These systems provide a luminescent method containing proluciferin substrates and are converted to luciferin products by CYP isozymes. The luciferin products formed are detected with a luciferin detection reagent, and the amount of light produced is proportional to CYP activity. P450-Glo (TM) CYP2D6 screening system (Catalog. No. V9890) was used to detect the compounds that interfere in CYP2D6 activity.
Tox21 Assay Protocol Summary: Two ul of enzyme-substrate mix was dispensed into medium binding white/solid 1536-well plates (Greiner Bio-One North America Inc., Monroe, NC) using a BioRaptr Flying Reagent Dispenser (FRD, Beckman Coulter, Brea, CA). […] The assay plates were incubated at room temperature for 10 min. Then 2 ul of NADPH regeneration solution was added to each well of the assay plates using an FRD and incubated at room temperature for 1 h. The reaction was stopped by adding 4 ul of detection reagent using an FRD and after 20 min incubation at room temperature the luminescence signal was measured using a ViewLux plate reader (Perkin Elmer, Shelton, CT). Data were expressed as relative luminescence units.
On the % scale 0 is the no-effect control and ±100 the full control effect; potency means the concentration at half of the fitted maximal effect.

Sequence of Cytochrome P450 2D6 (Homo sapiens) (P10635 whole entry, looked up): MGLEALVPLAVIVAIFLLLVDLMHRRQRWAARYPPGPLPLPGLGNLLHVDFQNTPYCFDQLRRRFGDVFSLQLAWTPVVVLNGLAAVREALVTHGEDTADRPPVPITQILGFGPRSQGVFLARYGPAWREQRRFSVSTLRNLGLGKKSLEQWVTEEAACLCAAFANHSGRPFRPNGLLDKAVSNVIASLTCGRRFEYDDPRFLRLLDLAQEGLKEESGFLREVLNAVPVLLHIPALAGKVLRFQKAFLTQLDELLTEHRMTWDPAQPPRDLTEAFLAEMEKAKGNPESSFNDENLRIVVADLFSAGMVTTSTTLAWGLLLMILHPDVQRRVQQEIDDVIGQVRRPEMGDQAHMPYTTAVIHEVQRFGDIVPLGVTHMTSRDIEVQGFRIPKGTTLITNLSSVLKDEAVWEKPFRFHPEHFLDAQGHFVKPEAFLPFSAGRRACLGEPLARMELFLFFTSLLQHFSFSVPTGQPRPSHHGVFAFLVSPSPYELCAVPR

Row | SMILES | activity change, negative = inhibition | Potency
1 | Nc1nc(N)nc(-c2cc(Cl)ccc2Cl)n1 | -0.283% [at 53 µM] | –
2 | COC(=O)c1ccccc1OC | 1.24% | –
3 | CCO[C@@H]1O[C@H](C(COCc2ccccc2)OCc2ccccc2)[C@H](OCc2ccccc2)[C@H]1O (stereo not given in full) | – | 38.9 µM (active)
4 | CCO[Si](OCC)(OCC)OCC | -2.93% | –
5 | COC(C)=O | -3.04% | –
6 | NC(=O)c1cccc([N+](=O)[O-])c1 | 0.0172% | –
7 | CCCCC(CC)CN1CN(CC(CC)CCCC)CC(C)(N)C1 (stereo not given) | – | 0.309 µM (active)
8 | C/C=C/C=C/COC(=O)C(C)C | -19% | –
9 | O=C(Oc1ccccc1)Oc1ccccc1 | -18.7% | –
10 | Cc1ccc(C(=O)O)cc1 | -8.59% | –
11 | CCCCCc1ccc(Cl)cc1 | -8.13% | –
12 | CCCCCCCCCCC[C@@H](C[C@@H]1OC(=O)[C@H]1CCCCCC)OC(=O)[C@H](CC(C)C)NC=O | -2.13% [at 53 µM] | –
13 | Cc1cc(C(C)(C)C)cc(C)c1CC1=NCCN1 | – | 3.47 µM (active)
14 | Cc1cc(-n2nc3ccc(Cl)cc3n2)c(O)c(C(C)(C)C)c1 | 1.39% [at 53 µM] | –
15 | CC1(C)CC(O)CC(C)(C)N1 | 2.85% | –
16 | O=C1C(c2[nH]c3ccc(S(=O)(=O)O)cc3c2O)=Nc2ccc(S(=O)(=O)O)cc21 | – | 63.3 µM (active)
17 | C#C[C@]1(OC(C)=O)CC[C@H]2[C@@H]3CCC4=C/C(=N/O)CC[C@@H]4[C@H]3CC[C@@]21CC | – | 27.5 µM (active)
18 | C#C[C@]1(OC(C)=O)CC[C@H]2[C@@H]3CCC4=C[C@@H](OC(C)=O)CC[C@@H]4[C@H]3CC[C@@]21C | -11.7% [at 53 µM] | –
19 | O=C(O)c1cccc(C(F)(F)F)c1 | -16.1% | –
20 | Cc1ccc(C(C)C)cc2c(C)ccc1-2 | -8.94% [at 53 µM] | –

Row | SMILES | activity change, negative = inhibition | Potency
21 | COC(=O)Nc1nc2ccc(C(=O)c3ccccc3)cc2[nH]1 | -7.12% [at 53 µM] | –
22 | CCCCN(CCCC)CC(O)c1cc(Cl)cc2c1-c1ccc(Cl)cc1/C2=C/c1ccc(Cl)cc1 (stereo not given) | – | 0.49 µM (active)
23 | CCCCCCOC(=O)C(C)CC (stereo not given) | 1% | –
24 | CCC(=O)OC(=O)CC | – | 62.8 µM (active)
25 | CC(CO)Oc1ccccc1 (stereo not given) | – | 41.2 µM (active)
26 | OC1CCC(C2CCCCC2)CC1 (stereo not given) | – | 39.9 µM (active)
27 | Nc1ccc(NCCO)c([N+](=O)[O-])c1 | – | 35.6 µM (active)
28 | CCCC(=O)OCCc1ccccc1 | -3.29% | –
29 | Cc1ccc(O)c(O)c1 | -8.27% | –
30 | C=CCCC(=O)/C=C/C1C(C)=CCCC1(C)C (stereo not given) | -16% | –
31 | Cc1ccc(O)c(N)c1 | – | 35.6 µM (active)
32 | O=C(O)c1cc(O)c2ccccc2c1O | – | 35.6 µM (active)
33 | NC[C@H]1O[C@H](O[C@H]2[C@H](O[C@@H]3O[C@H](CO)[C@@H](O)[C@H]3O)C(O)[C@H](N)C[C@@H]2N)[C@H](N)[C@@H](O)[C@@H]1O (stereo not given in full) | -0.538% [at 10.5 µM] | –
34 | OC12N=C(c3ccccc3)SC1Cc1cc(Cl)ccc12 (stereo not given) | – | 39.9 µM (active)
35 | CN1CCN(Cc2cc(-c3ccc4[nH]c(=O)oc4c3)co2)[C@@H](c2ccc(F)cc2)C1 | – | 34.3 µM (active)
36 | CC(C)=CCNc1ncnc2c1ncn2[C@@H]1O[C@H](CO)[C@@H](O)[C@H]1O | 1.12% [at 53 µM] | –
37 | O=c1[nH]c(=O)n([C@H]2C[C@H](O)[C@@H](CO)O2)cc1F | -11.1% [at 53 µM] | –
38 | CC[N+](CC)(CC)CCOC(=O)C(C1CCCC1)C1CCCC1 | – | 1.95 µM (active)
39 | CCC(C)n1ncn(-c2ccc(N3CCN(c4ccc(OC[C@H]5CO[C@](Cn6cncn6)(c6ccc(Cl)cc6Cl)O5)cc4)CC3)cc2)c1=O (stereo not given in full) | 0.231% [at 53 µM] | –
40 | Clc1ccnc(Cl)n1 | -16.2% | –
